Screens (PubChem BioAssay)
Gal4-VP16 FLuc – counter-screen for ROR gamma inhibitors: Gal4-VP16 reporter | 310,000 tested, 3.5% active | Potency, µM (doses to about 53.6 µM), without a hit: at the highest dose activity, negative = inhibition, most hits filed as inhibitors | Drosophila S2 Gal4-VP16 UAS-luciferase, luminescence, 20 h;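 note: Gal4-VP16 expression switched on by copper sulfate through the metallothionein promoter; % is set by controls: 0 for no effect and ±100 for the full control effect; nearly all actives have a fitted effect of over 50% in size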
ELG1 repair inh – inhibitors of ELG1-dependent DNA repair in HEK293T cells; Potency, µM (titrated, usually from 46.1 µM), for inactives: at the top dose activity change, negative = inhibition, hits mostly inhibitors; HEK293T ELG1-luciferase reporter, luminescence, 16 h; DNA damage induced by 5-fluorouridine; 330,000 tested, 2.3% active; AID 504467; note: % is set by controls: 0 for no effect and ±100 for the full control effect; nearly all actives have a fitted effect of over 55% in size
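Quantitative HTS, concentration-response format. 2,000 cells/well co-treated with 5-fluorouridine and compound, 16 hr in 5% CO2 at 37 °C; ONE-Glo luminescence read after 30 min.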
RORg inh – ROR gamma (mouse) transcription inhibition; P51450; Drosophila S2 Gal4-RORgamma UAS-luciferase reporter, 20 h; Potency, µM (series often up to 53.6 µM), inactives show at the highest dose activity change, negative = inhibition, usual class: inhibitors; 310,000 tested, 5.4% active; AID 2551; note: % is set by controls: 0 for no effect and ±100 for the full control effect; nearly all actives have a fitted effect of over 60% in size
Target sequence (P51450 whole entry, looked up, the tested form may be a part): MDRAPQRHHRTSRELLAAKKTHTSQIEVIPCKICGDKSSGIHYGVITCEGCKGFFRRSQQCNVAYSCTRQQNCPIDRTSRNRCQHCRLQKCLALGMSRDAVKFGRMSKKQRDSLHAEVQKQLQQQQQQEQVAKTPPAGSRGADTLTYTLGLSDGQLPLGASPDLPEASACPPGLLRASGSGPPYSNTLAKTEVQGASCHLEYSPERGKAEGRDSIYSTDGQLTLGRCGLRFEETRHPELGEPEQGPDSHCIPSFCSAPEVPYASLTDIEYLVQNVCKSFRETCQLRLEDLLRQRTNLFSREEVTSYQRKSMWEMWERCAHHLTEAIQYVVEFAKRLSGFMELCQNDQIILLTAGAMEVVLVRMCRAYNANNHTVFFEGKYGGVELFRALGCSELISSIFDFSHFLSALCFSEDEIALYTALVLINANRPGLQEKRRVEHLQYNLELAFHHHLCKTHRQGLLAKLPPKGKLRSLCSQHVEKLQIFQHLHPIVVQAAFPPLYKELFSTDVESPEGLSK
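Luminescence from a UAS-regulated Photinus luciferase reporter in stably transfected Drosophila Schneider cells is measured; decreased signal marks ROR gamma inhibition. Fusion expression is induced by 700 uM copper sulfate for 20 hr.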
SW480 rerep – induces DNA re-replication in SW480 colon adenocarcinoma cells; SW480 DNA re-replication, Hoechst DNA content imaging, 48 h; Potency, µM (doses to about 46.1 µM), without a hit: at the highest dose re-replication activation, actives largely listed as activators; 340,000 tested, 1.8% active; AID 624297; note: % of control where 0% means no effect; nearly all actives have a fitted effect of over 55% in size
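Treated cells incubate 48 hr (37 C, 5% CO2), are stained 40 min with Hoechst, and nuclear fluorescence is enumerated; a rise in nuclei with high DNA signal marks re-replication.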
MCF10A rereplic – induces DNA re-replication in MCF 10a normal breast cells. MCF 10A DNA re-replication, Hoechst nuclear intensity, 48 h. Potency, µM (series often up to 46.1 µM), without a hit: at the top dose activity, positive = re-replication, usual class: activators. 350,000 tested, 2.9% active. AID 624296; note: % of control where 0% means no effect; nearly all actives have a fitted effect of over 50% in size
Active calls of the source: *; ? = inconclusive; nt = no result shown; [ ] = another dose, or the depositor's remark. Most compounds without a hit are left out; they make up all but 10% or so of the library. Calls come from the whole dose curve; as a rule, active = well fitted curve in the direction sought with a large enough effect; inconclusive = small, poorly fitted or top-dose-only effect, or another doubt; inactive = no such curve, though single readings can be large; an effect the other way counts as inactive or inconclusive. Potency is the fitted concentration of half-maximal effect.

SMILES | Gal4-VP16 FLuc | ELG1 repair inh | RORg inh | SW480 rerep | MCF10A rereplic
Cc1[nH]c2ccc(-c3nnc(SCC(=O)c4ccc(F)cc4)o3)cc2c1C | 1% | ? | 3% | 7% | -14%
Cc1ccc(CSc2nnc(SCC(=O)N/N=C/c3ccc(C(=O)O)cc3)s2)cc1 | ? | ? | 5.6µM* | 14% | 25%
CCN(CC)CCCN(C(=O)c1ccco1)c1nc(-c2ccc(Cl)cc2)cs1 | -22% | 0% | -6% | ? | 17%
COc1ccc(C2=NN(C(=O)c3ccccc3)C(c3ccc(OC)c(OC)c3)C2)c(O)c1 (stereo not given) | -4% | ? | -1% | -5% | 11%
Cc1oc(=O)c(NC(=O)c2ccccc2)cc1C(N)=O | -10% | 1% | 2% | -3% | -4%
O=C(N/N=C/c1cc([N+](=O)[O-])ccc1O)c1cc(-c2ccccc2)nc2ccccc12 | 4µM* | ? | 3.2µM* | ? | ?
N#Cc1ccccc1NC(=O)CSc1nnc(-c2ccccc2O)n1-c1ccccc1 | ? | ? | 13µM* | ? | 28%
CC1(C)CC(=O)C(C(c2cc([N+](=O)[O-])ccc2Cl)C2C(=O)CC(C)(C)CC2=O)C(=O)C1 | nt | nt | nt | 12µM* | ?
CCn1c(-c2ccccc2)c(C(=O)CCl)c2ccccc21 | ? | 25% | 11µM* | ? | 23µM*
Cc1sc2nc(SCC(=O)NCc3ccco3)n(C)c(=O)c2c1C | -1% | ? | 18% | -4% | 21%
Cc1cccc(NC(=O)Cc2nc(-c3c[nH]c(C(=O)N4CCCC4)c3)cs2)c1 | nt | ? | nt | 5% | 21%
O=C(O)/C=C/C(O)c1ccc(Cl)cc1 (stereo not given) | 4% | 16% | 7% | ? | 0%
COC(=O)c1ccc(NC(=O)CSc2nncn2-c2ccccn2)cc1 | -13% | 6% | 19% | -5% | -1%
CC1=NN(C(N)=S)C(=O)C1N=Nc1cccc2ccccc12 (stereo not given) | 2.8µM* | ? | 0.63µM* | nt | nt
COc1ccccc1N(CC(=O)N1CCCCCC1)S(C)(=O)=O | -7% | nt | 4% | ? | 0.33µM*
Cc1ccc(/C(O)=C2/C(=O)C(=O)N(CC(=O)O)C2c2ccc([N+](=O)[O-])cc2)cc1 (stereo not given) | -2% | -13% | -19% | -4% | 11%
CCOC(=O)N1CCN(CCC(=O)c2ccc(Cl)cc2)CC1 | ? | 0% | -9% | ? | ?
O=C(CCCN1C(=O)c2ccccc2C1=O)Nc1nccs1 | 1% | ? | -3% | 2% | -12%
NS(=O)(=O)c1ccc(N/N=C/c2cn(-c3ccccc3)nc2-c2cccs2)cc1 | ? | 0% | ? | ? | 13µM*
CN=CC1=C(O)c2ccccc2C1=O | -6% | 18% | 15% | 28% | 13µM*
Cc1ccc(NC(=O)CCl)cc1S(=O)(=O)N1CCCCCC1 | ? | ? | 11µM* | ? | ?
Cc1ccc(NC(=O)COc2ccc(N(C)C(=O)C(C)(C)C)cc2)cc1S(=O)(=O)N1CCCCC1 | nt | 8.2µM* | nt | 7% | -2%
ClC(Cl)c1nnc(-c2ccccc2)c(-c2c[nH]c3ccccc23)n1 | 2% | -13% | 2% | 1% | 26µM*
O=S(=O)(/N=S1/CC=CCN1S(=O)(=O)c1ccccc1)c1ccccc1 (stereo not given) | ? | -1% | 11µM* | ? | nt
Cc1ccc2cc(CN(Cc3ccco3)C(=O)c3ccco3)c3nnnn3c2c1 | 1% | -8% | 5% | 1% | -2%
SMILES | Gal4-VP16 FLuc | ELG1 repair inh | RORg inh | SW480 rerep | MCF10A rereplic
C=CCNC(=O)COc1ccc(S(=O)(=O)NC2CCCCC2)cc1 | -5% | -3% | 17% | 15µM* | 10µM*
OCC1OC(n2ccc3c(NO)ncnc32)C(O)C1O (stereo not given) | nt | nt | nt | ? | 0.16µM*
COc1ccc(C2C=C(C34CC5CC(CC(C5)C3)C4)NC(=S)N2)cc1OC (stereo not given) | 1.6µM* | ? | 1.3µM* | ? | 10%
CCn1c(NCc2ccccc2NS(=O)(=O)c2ccc(C)cc2)nc2ccccc21 | -13% | -27% | 19% | ? | ?
N#Cc1cnn2c(-c3ccccc3)ccnc12 | 6% | nt | 0% | -1% | -1%
COC(=O)c1ccc2c(=O)n(-c3ccc(OC)cc3)c(=S)[nH]c2c1 | 5.6µM* | 5% | 2.8µM* | -6% | 0%
